Screening results from PubChem.
This excerpt belongs to a sample that is enriched for hits.
FBPA Giardia inh = inhibitors of Giardia lamblia fructose-1,6-bisphosphate aldolase; Potency, µM (series often up to 59.6 µM), usual class: inhibitors; AID 2451; purified Giardia FBPA; A8B2U2; actives 0.71% (n = 290,000); further: nearly all actives have a fitted effect of over 55% in size
Target sequence (A8B2U2 whole entry, looked up): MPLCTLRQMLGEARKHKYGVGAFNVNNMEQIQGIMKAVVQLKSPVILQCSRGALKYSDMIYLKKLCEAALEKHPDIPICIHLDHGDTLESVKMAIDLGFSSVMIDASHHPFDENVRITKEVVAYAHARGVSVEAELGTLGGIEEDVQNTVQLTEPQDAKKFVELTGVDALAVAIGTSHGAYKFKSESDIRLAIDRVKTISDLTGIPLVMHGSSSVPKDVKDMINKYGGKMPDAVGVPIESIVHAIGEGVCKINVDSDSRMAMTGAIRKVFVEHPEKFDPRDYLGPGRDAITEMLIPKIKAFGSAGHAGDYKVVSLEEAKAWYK
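Giardia FBPA (40 nM reagent) was preincubated 10 min at RT with compound (up to 57.5 uM final), then substrate plus GAPDH/TPI/NAD/arsenate coupling system with diaphorase/resazurin was added; resorufin fluorescence (525/598 nm) was read after 20 min.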
Cruzain noTriton = blocks cruzain activity in detergent-free assay; P25779; purified cruzain, Z-FR-AMC fluorescence, no detergent; Potency, µM, actives largely listed as inhibitors; actives 2.3% (n = 200,000); AID 1476; further: nearly all actives have a fitted effect of over 40% in size
Target sequence (P25779 123-467 limits assumed): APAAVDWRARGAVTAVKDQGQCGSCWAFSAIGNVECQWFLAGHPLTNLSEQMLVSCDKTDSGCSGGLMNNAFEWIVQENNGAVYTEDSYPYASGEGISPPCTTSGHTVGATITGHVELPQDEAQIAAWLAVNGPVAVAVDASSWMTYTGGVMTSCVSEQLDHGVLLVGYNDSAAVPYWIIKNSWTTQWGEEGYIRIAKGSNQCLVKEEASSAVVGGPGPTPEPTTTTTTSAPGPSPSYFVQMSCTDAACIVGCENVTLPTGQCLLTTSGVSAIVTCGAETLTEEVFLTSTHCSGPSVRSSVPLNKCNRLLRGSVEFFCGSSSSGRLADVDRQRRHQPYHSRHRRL
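Purified cruzain at 1.5 nM, pre-incubated 15 min with compound at room temperature in 100 mM sodium acetate pH 5.5, 5 mM DTT, 0.00005% Triton X-100. Reaction started with 2 uM Z-FR-AMC; AMC fluorescence increase over 60 s gives rate.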
Cruzain inh Det = inhibitors of Trypanosoma cruzi cruzain with detergent; P25779; purified cruzain, Z-FR-AMC fluorescence, 0.01% Triton; Potency, µM, most hits filed as inhibitors; actives 0.43% (n = 200,000); further: nearly all actives have a fitted effect of over 40% in size
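In this qHTS format, compounds are incubated with 1.5 nM cruzain for 15 min at room temperature before 2 uM Z-FR-AMC is added. Release of AMC is followed at 360/450 nm, and progress is taken as the 60 s fluorescence difference.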
A number is an active result; n = inactive; u = inconclusive; x = not tested or not shown; [ ] = dose if it differs, or a comment. The call rests on the fitted dose curve; in most records, active means well fitted curve in the direction sought with a large enough effect; inconclusive means small, poorly fitted or top-dose-only effect, or another doubt; inactive means no such curve, though single readings can be large; an effect the other way counts as inactive or inconclusive.

SMILES	FBPA Giardia inh	Cruzain noTriton	Cruzain inh Det
COC(=O)c1cn(-c2ccccc2)nc1-c1ccc(OC)cc1	n	x	x
Cc1cc(C)c(C(=O)CSc2nnc(N)s2)cc1C	n	x	x
CC1CCN(c2nc3ccccc3nc2SCC(=O)Nc2ccccc2C(C)C)CC1	x	n	n
O=C(NC(=S)Nc1cc(Cl)ccc1N1CCOCC1)c1ccccc1[N+](=O)[O-]	n	x	x
O=C(O)c1ccc2c(c1)C(=O)N([C@H](Cc1ccc(O)cc1)C(=O)O)C2=O	n	x	x
CCCC[C@H](NC(=O)[C@H](CO)NC(=O)[C@H](Cc1ccc(O)cc1)NC(=O)[C@H](CO)NC(C)=O)C(=O)N[C@@H](CCC(=O)O)C(=O)N[C@@H](Cc1cnc[nH]1)C(=O)N[C@H](Cc1ccccc1)C(=O)N[C@@H](CCCNC(=N)N)C(=O)N[C@@H](Cc1c[nH]c2ccccc12)C(=O)NCC(=O)N[C@@H](CCCCN)C(=O)N1CCC[C@H]1C(=O)N[C@H](C(N)=O)C(C)C	n	x	x
CCc1cc2c(nc1CC)CCN(CC/C(C)=N/OC[C@@H](O)COCc1ccco1)C2	n[12.9 µM]	x	x
CC(C)c1cc(C(N)=O)c(NC(=O)c2cccc(COc3ccc(Cl)cc3)c2)s1	n	20µM	n
C=CC1=C(C(=O)O)N2C(=O)[C@@H](NC(=O)C(N=O)c3csc(N)n3)[C@H]2SC1 (stereo partly drawn)	16µM	n	n
C[C@@]12CC[C@@H]3[C@H](CCC4=CC(=O)CC[C@]43C)[C@@H]1CC[C@@H]2C(=O)COS(=O)(=O)c1ccc(Br)cc1	x	n	n
Cc1cc(C)c2c(c1)NC(c1cc3c(cc1Br)OCO3)C1CC=CC21 (stereo not drawn)	n	20µM	n
Cc1ccc(Cl)cc1NC(=O)COC(=O)c1ccc(COc2ccc3c(C)cc(=O)oc3c2)cc1	n	7.9µM	n
COc1ccc(-c2nc3ccc(NS(=O)(=O)c4ccc(C)cc4)cc3o2)cc1	x	n	n
COC(=O)c1ccccc1S(=O)(=O)N1CCc2nc(COc3ccccc3)c3c(c2C1)CO[C@@H](C)C3	n[12.9 µM]	x	x
Nc1nc(O)c(N=Nc2ccc(S(N)(=O)=O)cc2)c(=O)[nH]1	n	x	x
CCOC(=O)/C=c1\s/c(=C\c2ccc(C)cc2)c(=O)n1CC(=O)NCc1ccco1	n	15.8µM	n
CCn1c([N+](=O)[O-])nc2c1c(=O)[nH]c(=O)n2C	13µM	x	x
CCOC(=O)c1c(NC(=O)c2ccc(S(=O)(=O)N(C)C3CCCCC3)cc2)sc2c1CCN(C(C)C)C2	x	n	n
Oc1ccc2ccccc2c1/C=C\c1ccc2c(Br)cc(Br)c(O)c2n1	x	3.16µM	n
Cc1ccccc1CCNC(=O)c1ccc2c(c1)nc1n2CCCCC1	x	n	n
CCOC(=O)C(Cc1c[nH]c2ccccc12)NC(=O)COc1ccc(Cl)cc1 (stereo not drawn)	x	n	n
C[C@H](Oc1ccc(Oc2cnc3ccc(Cl)cc3n2)cc1)C(=O)O	x	n	n
Cc1nn(-c2ccccc2)c(N2CCCC2)c1/C=N/NC(=O)c1cc(-c2ccccc2)nc2ccccc12	n	4µM	n
CCOC(=O)c1ccc(NC(=O)CSc2ncc(S(=O)(=O)c3ccc(C)c(Cl)c3)c(=O)[nH]2)cc1	x	u	28.2µM
O=C(Nc1nnc(-c2ccc(F)cc2)s1)c1ccco1	n	x	x
SMILES	FBPA Giardia inh	Cruzain noTriton	Cruzain inh Det
Cc1ccc(NC(=O)CSc2nsc(SCC(=O)Nc3ccc(C)cc3C)c2C#N)c(C)c1	n	10µM	n
O=C(O)[C@@H]1[C@@H](C(=O)NCc2ccccn2)[C@@H]2C=C[C@@H]1O2	x	n	n
Cc1cc(C)nc(SCc2cc(=O)c(OC(=O)c3ccc(Br)o3)co2)n1	n	n	u
NC1=N[C@H](c2ccc(Cl)cc2)N(c2ccc(S(N)(=O)=O)cc2)C(N)=N1	x	n	n
O=[As](O)(O)c1ccc(Cc2ccc([As](=O)(O)O)cc2)cc1	x	u	n
CN(C)CCCNc1c2c(nc3ccc(Cl)cc13)CCCC2	x	n	n
O=C(NCc1ccccc1Cl)C1CCCN(C(=O)c2cnn(-c3ccc(F)cc3)c2-n2cccc2)C1 (stereo not drawn)	x	u	n
Cc1nn(-c2ccccc2)c(N2CCCC2)c1/C=N/NC(=O)c1cccc(S(=O)(=O)Nc2ccc(Cl)cc2)c1	n	u	n
O=C(O)C1=C/C(=C(/c2ccccc2)c2cc(C(=O)O)c(O)c3ccccc23)c2ccccc2C1=O	x	u	n
CCN(CC)C(=O)c1ccc(Oc2ccc([N+](=O)[O-])cc2Cl)cc1	n	x	x
CN1c2ccccc2C(C)(C)C12C=Nc1c(cc(N3CCOCC3)c3ccccc13)O2 (stereo not drawn)	n	25.1µM	n
COc1ccc(CN=CC2=C(O)CNC2=O)cc1	n	n	n
CN(Cc1ccccc1)C(=O)c1cccc(NC(=O)c2nsc3ccccc23)c1	x	n	n
N#CC1=C(N)Nc2nc3ccccc3n2C1c1ccc(Cl)cc1 (stereo not drawn)	n	32µM	n
Cc1nc(-c2cccc(NS(=O)(=O)c3ccc4ccccc4c3)c2)cs1	n	25.1µM	n
Cc1cc(C(=O)CCl)c(C)n1CCc1ccc(F)cc1	n	x	x
COc1ccc(C2=CC(c3ccccc3Cl)n3nc(-c4ccc(C)cc4)nc3N2)cc1 (stereo not drawn)	x	3.2µM	n
COc1ccccc1CNc1ncnc2ccc(-c3ccccc3C#N)cc12	n	u	n
Cc1ccc(NC(=O)C2CCN(S(=O)(=O)c3ccc4c(c3)CCCN4C(=O)C3CCC3)CC2)cc1	x	n	n
C=C1c2cccc(O)c2C(O)=C2C(=O)[C@@]3(O)C(O)=C(C(N)=O)C(=O)[C@@H](N(C)C)[C@@H]3[C@@H](O)[C@H]12	u	n	n
COc1ccccc1NC(=O)c1ccc(S(=O)(=O)N2CCCC2)cc1	n	n	n
Cc1cc(/C=C(\C#N)C(=O)Nc2ccc(Cl)cc2)c(C)n1-c1ccc(N2CCOCC2)c([N+](=O)[O-])c1	n	7.94µM	n
Cc1ccc(C2C(C#N)=C(N)OC3=C2C(=O)CCC3)s1 (stereo not drawn)	n	x	x
N#C/C(=C\c1cccnc1)c1nc2ccccc2[nH]1	n	x	x
COC(=O)c1cc(=O)c(O)c2c(O)c(O)ccc2c1	5µM	n	n
SMILES	FBPA Giardia inh	Cruzain noTriton	Cruzain inh Det
Cc1c(N=CC=Nc2c(C)n(C)n(-c3ccccc3)c2=O)c(=O)n(-c2ccccc2)n1C	n	n	n
CCn1ccc2cc(S(=O)(=O)N3CCCN(C(=O)Nc4ccccc4F)CC3)ccc21	x	n	n
CC(=O)Nc1ccc(-c2csc(NC(=O)CC(NC(C)=O)c3ccccc3)n2)cc1 (stereo not drawn)	n	x	x
O=C(NNC(=O)c1cc2cc3ccccc3nc2s1)c1cccc(C(F)(F)F)c1	n	25µM	n
CCc1ccc(-c2cc(C)no2)cc1S(=O)(=O)N1CCN(c2cccc(Cl)c2)CC1	x	25µM	n
COc1ccc(-n2nc3cc(C)c(NC(=S)NC(=O)c4ccccc4C)cc3n2)cc1	n	13µM	n
N#C/C(=C\c1ccc(OC(=O)c2ccc(Br)s2)cc1)c1nc2ccccc2[nH]1	n	5.01µM	n
CCC(=O)Nc1cc2nn(-c3ccc(OC)cc3)nc2cc1C	n	u	n
O=C(N/N=C/c1cccs1)c1n[nH]c2c1CCC2	n	n	n
CCCCCCn1c(SCCCC)nc2c1c(=O)[nH]c(=O)n2C	n	u	n
CCOC(=O)c1sc(NC(=O)c2cc3ccccc3o2)nc1C	n	x	x
